Each structure is given as a SMILES string. Measured potencies and affinities stand elsewhere. The source made the active and inactive calls.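 The calls were made as follows: active = every repeat run showing a signal drop whose fitted half-maximal concentration is at most twice the top tested concentration; inconclusive = repeat runs disagree, or flat partial drop, or poor fit; inactive = the rest.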

The experiment in a line: general mammalian cell viability loss – activator set, cherry-pick, cytotoxicity control for miR-122 modulator project, dose response (AID 720690).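 Also: 0% = neutral control wells and -100% = MG132 cytotoxic control wells.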 The settings on record: HEK293T viability, CellTiter-Glo luminescence, 48 h; series mostly up to 26 µM; activity change, negative = cytotoxicity: at the top concentration. (ATP-based viability assays read luminescence as a measure of living cells.)
With `C[C@@H]1CN([C@H](C)CO)S(=O)(=O)c2ccc(C3=CCCC3)cc2O[C@@H]1CN(C)C(=O)C1CCOCC1`, the “activity change, negative = cytotoxicity” value was 4.94% (inactive).
To `COCC(=O)N1C[C@H]2[C@@H](c3ccccc31)[C@H](CO)N2C(=O)Nc1ccccc1Cl` belongs -7.62% (inactive).
To `C[C@@H]1CN([C@H](C)CO)C(=O)c2cccc(NC(=O)c3ccc(-c4nccs4)cc3)c2O[C@H]1CN(C)S(=O)(=O)c1ccc(F)cc1` belongs -0.125% [at 23.5 µM] (inactive).
Next, `CC(C)C#Cc1ccc2c(c1)O[C@H](CN(C)C(=O)c1ccncc1)[C@@H](C)CN([C@@H](C)CO)S2(=O)=O`: -2.31% (inactive); `CCN(CC)CCOc1cccc(C(C)C)c1`: 22.9% (inactive).
With `CC(=O)Oc1ccc2c(c1)C(=O)c1ccccc1CO2`, the “activity change, negative = cytotoxicity” value was 2.59% (inactive).
Next, `C/C=C/c1ccc([C@@H]2[C@@H](CO)N(C(C)=O)[C@H]2CN(C(=O)COC)C(C)C)cc1`: -1.5% (inactive); `CO[C@@H]1CN(C)C(=O)c2ccc(NC(=O)Nc3ccc(C(F)(F)F)cc3)cc2OC[C@H](C)NC[C@H]1C`: -12.8% (inactive); `C/C=C/c1ccc([C@H]2[C@H](CO)N(C(C)=O)[C@H]2CN(C)C(=O)c2ccccn2)cc1`: 5.37% (inactive).
To `COC(=O)C[C@H]1CC[C@@H]2[C@H](COc3ccc(NC(=O)c4cccs4)cc3C(=O)N2C)O1` belongs -2.48% (inactive).
Next, `CO[C@H]1CN(C)C(=O)c2cc(NC(=O)C3CC3)ccc2OC[C@H](C)N(CCc2ccccc2)C[C@H]1C`: -3.16% (inactive); `C/C=C/c1ccc([C@H]2[C@@H](CO)N[C@@H]2CN(CC(C)C)C(=O)c2ccccn2)cc1`: 13.9% (inactive); `CO[C@@H]1CN(C)C(=O)c2ccc(NC(=O)c3nc4ccccc4s3)cc2OC[C@H](C)N(Cc2cccnc2)C[C@H]1C`: -2.46% (inactive).
On to `O=c1c2cc(N3CCOCC3)ccc2[nH]c(=S)n1CCCN1CCCC1`, for which the “activity change, negative = cytotoxicity” value is 30.1% (inactive).
To `O=S(=O)(Nc1nccs1)c1ccc(NS(=O)(=O)c2cccs2)cc1` belongs 15.5% (inactive); to `CCNC(=O)C[C@@H]1CC[C@@H]2[C@H](COc3ccc(NC(=O)Nc4cccc(Cl)c4)cc3C(=O)N2C)O1`, -1.23% (inactive); to `CN1C(=O)c2cc(NC(=O)c3ccno3)ccc2OC[C@H]2O[C@@H](CC(=O)NCC3CC3)CC[C@@H]21`, -4.86% (inactive).
To `CC(=O)N1[C@H](CN(C(=O)c2ccc(F)cc2)C(C)C)[C@H](c2ccccc2)[C@@H]1CO` belongs -14.4% [at 23.5 µM] (inactive); to `N#Cc1c(N)nc2c(c1-c1cccs1)CCCC2`, 9.87% (inactive).
`COc1cccc(COc2cc3ccccc3nc2C)c1`: the “activity change, negative = cytotoxicity” value was -37.7% (inactive).
Next, `Cc1ccc(S(=O)(=O)Nc2ccc3c(c2)C(=O)N(C)[C@@H]2CC[C@@H](CC(=O)NCCc4ccncc4)O[C@@H]2CO3)cc1`: -7.64% (inactive).
Next, `COc1ccc2[nH]c(C(=O)O)c(NS(=O)(=O)c3ccc(Cl)s3)c2c1`: -13.1% (inactive); `CC(C)C(=O)Nc1ccc2c(c1)C(=O)N(C)[C@@H]1CC[C@H](CC(=O)N[C@H](C)c3ccccc3)O[C@@H]1CO2`: 0.742% (inactive); `CCC(=O)NC[C@@H]1[C@@H](c2ccc(C3=CCCC3)cc2)[C@@H](CO)N1C(C)=O`: 4.93% (inactive).
On to `COc1ccc(S(=O)(=O)N(C)C[C@@H]2Oc3ncc(/C=C/c4ccccc4)cc3C(=O)N([C@@H](C)CO)C[C@@H]2C)cc1`, for which the “activity change, negative = cytotoxicity” value is -17.3% (inactive).
To `C/C=C/c1ccc([C@H]2[C@@H](CO)N(Cc3ccccn3)[C@@H]2CNC(=O)CC)cc1` belongs 4.6% [at 23.5 µM] (inactive); to `COC(=O)C[C@H]1CC[C@H]2[C@H](COc3ccc(NC(=O)c4cccc(F)c4)cc3C(=O)N2C)O1`, -6.8% (inactive); to `CN1C(=O)c2cc(NC(=O)Nc3ccccc3Cl)ccc2OC[C@H]2O[C@H](CC(=O)O)CC[C@H]21`, 8.14% (inactive).
Next, `CCCc1ccc(S(=O)(=O)NCCc2ccncc2)cc1`: -8.93% (inactive); `Cc1ccc(-c2ccc3c(c2)O[C@H](CN(C)C(=O)CC2CC2)[C@H](C)CN([C@@H](C)CO)S3(=O)=O)cc1`: -17.2% (inactive); `Cc1cc(C(=O)Nc2cccc(O)c2)co1`: 2.9% (inactive).
On to `C/C=C/c1ccc([C@@H]2[C@@H](CN(C(=O)COC)C(C)C)N(C(C)=O)[C@H]2CO)cc1`, for which the “activity change, negative = cytotoxicity” value is -16.8% (inactive).
Turning to `COCC(=O)N1[C@@H](CO)[C@@H]2c3ccccc3N(C(=O)C3CC3)C[C@@H]21`, the “activity change, negative = cytotoxicity” value is 0.653% (inactive).
`C/C=C/c1ccc([C@@H]2[C@@H](CO)N[C@@H]2CN(CC(C)C)C(=O)c2ccccn2)cc1`: the “activity change, negative = cytotoxicity” value is -19.5% (inactive).
To `NC(=O)c1csc(-c2ccncc2)n1` belongs 8.98% (inactive); to `CCCNC(=O)Nc1ccc2c(c1)OC[C@@H](C)N(CCC)C[C@H](C)[C@H](OC)CN(C)C2=O`, -5.94% (inactive).
For `COC(=O)C[C@H]1CC[C@@H]2[C@@H](COc3ccc(NC(=O)Nc4ccc(Cl)cc4)cc3C(=O)N2C)O1`, the “activity change, negative = cytotoxicity” value was -8.59% (inactive).
Next, `CCCNC(=O)Nc1ccc2c(c1)C(=O)N(C)[C@H]1CC[C@H](CC(=O)NC3CCC3)O[C@H]1CO2`: -0.002% (inactive); `CCN(C[C@H]1[C@H](c2ccccc2)[C@@H](CO)N1S(C)(=O)=O)C(=O)C1CC1`: -5.84% (inactive).
Regarding `CCCNC(=O)C[C@H]1CC[C@@H]2[C@H](COc3ccc(NC(=O)c4cccs4)cc3C(=O)N2C)O1`, the “activity change, negative = cytotoxicity” value was 3.1% (inactive).
